These results are taken from PubChem BioAssay (Tox21).

Several values for one entry are separate records, joined by “and”; a condition that tells them apart may be missing. Equal values may be shown once. Results filed as inconclusive are left out. More than one record can exist for a structure, and the calls need not agree. Activity calls are given as the source filed them. The call rests on the fitted dose curve; in most records, active means well fitted cell-killing curve with a large enough effect in the repeat runs; inconclusive means weak or mixed curves, or effect the other way; inactive means flat fitted curve, though single readings scatter.
On the % scale 0 is the no-effect control and ±100 the full control effect; potency means the concentration at half of the fitted maximal effect.

The test is described as follows: Human pregnane X receptor (PXR) small molecule agonists, qHTS cell viability counter screen (AID 1346977). Further: nearly all actives have a fitted effect of over 50% in size. Conditions: PXR-Luc HepG2 viability, CellTiter-Fluor, 24 h; series mostly up to 92.4 µM; activity change, negative = cytotoxicity: at the top concentration. From the text:
U.S. Tox21 Program National Center for Advancing Translational Sciences [NCATS] NIH Chemical Genomics Center [NCGC] U.S. Environmental Protection Agency [EPA] National Institutes of Environmental Health Sciences [NIEHS] National Toxicology Program [NTP] U.S. Food and Drug Administration [FDA] Tox21 Assay Overview: The human pregnane X receptor (hPXR) regulates the expression of several drug metabolizing enzymes and induction of these proteins is a major mechanism for developing drug resistance in cancer. One such key enzyme catalyzing the drug metabolism is cytochrome P450 3A4 (CYP3A4). Changes in CYP3A4 expression affect drug metabolism, thereby reducing the therapeutic efficacy and altering toxicological response to a drug and which finally causes adverse drug interaction. To screen Tox21 libraries for compounds that activate hPXR-mediated CYP3A4 gene expression, PXR-Luc HepG2 cells were used. Also cytotoxicity of the compounds was tested in parallel by measuring the cell viability using CellTiter-Fluor assay system in the same wells.
Tox21 Assay Protocol Summary: PXR-Luc HepG2 cells were dispensed at 2,000 per well in 5uL of assay medium containing 5% charcoal-stripped FBS into white solid bottom 1536-well plates (Corning Life Sciences, Corning, NY) using a Multidrop Combi (Thermo Scientific, Waltham, MA) dispenser. The assay plates were incubated at 37 C and 5% CO2 for 5hr, and then 23nL of compounds dissolved in DMSO and positive control were transferred using a Pintool station (Wako, San Diego, CA). The assay plates were incubated at 37C and 5% CO2 for 24hr. For cytotoxicity read, after 23hr incubation at 37C, 1uL CellTiter-Fluor reagent (Promega Corporation, Madison, WI) was added to each well of the assay plates using Flying Reagent Dispenser (FRD, Aurora Discovery, San Diego, CA). After 1hr incubation at 37C and 5% CO2, the fluorescence signal was quantified using a ViewLux plate reader (PerkinElmer, Shelton, CT).
(In general: In qHTS, concentration-response curves come from the screen itself.)
In the case of `C=CC(=O)OCCCCCCCC`, the “activity change, negative = cytotoxicity” value is 8.38% (inactive).
On the same count and under the same terms, as for `CC(C(O)c1ccc(O)cc1)N1CCC(Cc2ccccc2)CC1` (stereo not given), the figure is -19.1% [at 42.5 µM] (inactive).
Take `C=CC(=O)OCCCCCCOC(=O)C=C`: the Potency entry was “inactive”.
With `O=C(O)CCc1ccccc1`, the “activity change, negative = cytotoxicity” value was 6.24% (inactive).
As to `CC(=O)CC(C)=O`, the “activity change, negative = cytotoxicity” value was 2.01% (inactive).
`O=C(O)c1cc(Cl)cc(Cl)c1`: the “activity change, negative = cytotoxicity” value was 0.722% (inactive).
For `N[C@@H]1CONC1=O`, the “activity change, negative = cytotoxicity” value was -4.19% [at 42.5 µM] (inactive).
As for `CC(=O)O[C@]1(C(C)=O)CC[C@H]2[C@@H]3C[C@H](C)C4=CC(=O)CC[C@]4(C)[C@H]3CC[C@@]21C`, the Potency result is “inactive”.
Regarding `CC(=O)N[C@@H](CS)C(=O)O`, the Potency result was “inactive”.
As to `CCCCCC(=O)O[C@]1(C(C)=O)CC[C@H]2[C@@H]3CCC4=CC(=O)CC[C@]4(C)[C@H]3CC[C@@]21C`, the Potency was 43 µM (active).
On the same count and under the same terms, next, `CCN(CC)c1ccc2c(C)cc(=O)oc2c1`: “inactive”.
On to `COc1nc(C)nc(Cl)c1NC1=NCCN1`, for which the “activity change, negative = cytotoxicity” value was -0.922% [at 42.5 µM] (inactive).
On to `Cc1cccc(O)c1C`, for which the Potency result is “inactive”.
For the compound `Cc1scc2c1N(C(=O)CN1CCN(C)CC1)c1ccccc1NC2=O`, the “activity change, negative = cytotoxicity” value was 1.97% [at 42.5 µM] (inactive).
Consider `c1ccc2n[nH]nc2c1`, for which the Potency entry was “inactive”.
The same measure, in the same setting: next, `Nc1cc(Cl)c(-c2cc(Cl)c(N)cc2Cl)cc1Cl`: 50.1 µM (active) and 68.6 µM (active).
In the case of `COc1cc(C(=S)N2CCOCC2)ccc1O`, the “activity change, negative = cytotoxicity” value was 0.931% [at 42.5 µM] (inactive).
Take `CCN1CCCC1CNC(=O)c1cc(S(=O)(=O)CC)c(N)cc1OC` (stereo not given): the “activity change, negative = cytotoxicity” value is 1.73% [at 42.5 µM] (inactive).
Take `Cc1cccc2n[nH]nc12`: the Potency result is “inactive”.
Take `CC(=O)OCC1=C(C(=O)O)N2C(=O)[C@@H](NC(=O)Cc3cccs3)[C@H]2SC1`: the “activity change, negative = cytotoxicity” value was 7.48% [at 42.5 µM] (inactive).
Take `NC12CC3CC(CC(C3)C1)C2`: the “activity change, negative = cytotoxicity” value is -1.35% [at 42.5 µM] (inactive).
Still for that read-out and setting: as for `CN1C(=O)c2ccc([N+](=O)[O-])cc2C1=O`, the figure is -1.49% (inactive).
Still for that read-out and setting: next, `NC(N)=NC(=O)Cc1c(Cl)cccc1Cl`: -19.5% [at 42.5 µM] (inactive).
`COC(=O)[C@H]1[C@H]2C[C@@H]3c4[nH]c5cc(OC)ccc5c4CCN3C[C@H]2C[C@@H](OC(=O)c2cc(OC)c(OC)c(OC)c2)[C@@H]1OC`: the Potency was 39.7 µM (active) and inactive.
For `CCC(CO)(CO)COCC(CC)(CO)CO`, the “activity change, negative = cytotoxicity” value was 3.47% (inactive).
As for `CO[Si](OC)(OC)c1ccccc1`, the “activity change, negative = cytotoxicity” value is -1.14% (inactive).
Turning to `CCCCCCCCCCCCCC[P+](CCCC)(CCCC)CCCC`, the Potency is 6.31 µM (active) and 13.7 µM (active).
`CCN(CC)C(=O)Nc1ccc(OCC(O)CNC(C)(C)C)c(C(C)=O)c1` (stereo not given): the “activity change, negative = cytotoxicity” value is 0.42% [at 42.5 µM] (inactive).
`CCN(CC)CCOc1ccc(/C(=C(\Cl)c2ccccc2)c2ccccc2)cc1`: the Potency was 39.4 µM (active) and 26.6 µM (active).
Take `CCCCC/C=C/CC1CC(=O)OC1=O` (stereo not given): the “activity change, negative = cytotoxicity” value is 19.9% (inactive).
Still for that read-out and setting: next, `Cc1cccc([N+](=O)[O-])c1C(=O)O`: -7.09% (inactive).
For the compound `Oc1ccc(Cl)cc1Cc1cc(Cl)ccc1O`, the Potency was 35.5 µM (active) and 30.6 µM (active) and 16.8 µM (active).
On to `Cc1cc(OCCOCC[N+](C)(C)Cc2ccccc2)ccc1C(C)(C)CC(C)(C)C`, for which the Potency was 54.2 µM (active).
With `OCCN1CCNCC1`, the Potency entry was “inactive”.
For `NC(=Nc1ccccc1)Nc1ccccc1`, the Potency was 4.86 µM (active).
In the case of `C[N+]1([O-])CCOCC1`, the “activity change, negative = cytotoxicity” value is 4.4% (inactive).
`c1ccc2c(c1)-c1cccc3c1c-2cc1ccccc13`: the Potency entry is “inactive”.
With `Cc1ccc(S(=O)(=O)Oc2ccc(N=Nc3ccc(-c4ccc(N=Nc5c(O)ccc6cc(S(=O)(=O)O)cc(S(=O)(=O)O)c56)c(C)c4)cc3C)cc2)cc1`, the Potency was 11.2 µM (active) and 8.92 µM (active).
The same measure, in the same setting: next, `CC(C)(C)NC(=O)[C@@H]1CN(Cc2cccnc2)CCN1C[C@@H](O)C[C@@H](Cc1ccccc1)C(=O)N[C@H]1c2ccccc2C[C@H]1O`: “inactive”; `Cc1c(O)cccc1C(=O)N[C@@H](CSc1ccccc1)[C@H](O)CN1C[C@H]2CCCC[C@H]2C[C@H]1C(=O)NC(C)(C)C`: 16.8 µM (active) and 13.3 µM (active).
